VACV mCherry inh: qHTS for Stage-Specific Inhibitors of Vaccinia Orthopoxvirus: mCherry Reporter Primary qHTS | Vaccinia virus mCherry reporter infection, fluorescence | Potency, µM (series often up to 36.5 µM), hits mostly inhibitors | actives 0.63% (n = 310,000) | AID 720579, 2013; calls by dose curve; tested in A549 cells; further: nearly all actives have a fitted effect of over 35% in size
NS1 function inh: qHTS Assay for Inhibitors of Influenza NS1 Protein Function; Potency, µM (doses to about 46.1 µM); actives 0.4% (n = 270,000); calls by dose curve; further: actives are rising curves; nearly all actives have a fitted effect of over 50% in size
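Compounds were scored for reversing the slow growth caused by influenza A NS1 in S. cerevisiae, measured by optical density at 600 nm. Assay medium contained 2% galactose at pH 6.0; NS1-free yeast of the same strain were the positive control.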
Pf growth 96h: Primary qHTS for delayed death inhibitors of the malarial parasite plastid, 96 hour incubation; P. falciparum luciferase reporter growth, 96 h; AID 504834, 2011; Potency, µM (series often up to 28.7 µM), usual class: inhibitors; actives 6.9% (n = 320,000)
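Two parasite generations (96 h, 37 C, 5% CO2) of compound exposure in infected erythrocytes (0.05% parasitemia, 2% hematocrit). Luciferase-reporter P. falciparum; decreased luminescence indicates inhibited growth, aimed at apicoplast-acting delayed death.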
Vaccinia Venus: qHTS for Stage-Specific Inhibitors of Vaccinia Orthopoxvirus: Venus Reporter Primary qHTS. Vaccinia virus Venus reporter expression, fluorescence. Potency, µM (titrated, usually from 36.5 µM), most hits filed as inhibitors. actives 0.46% (n = 330,000). AID 720580, 2013; calls by dose curve; tested in A549 cells; further: nearly all actives have a fitted effect of over 30% in size
Pf growth 48h: Primary qHTS for delayed death inhibitors of the malarial parasite plastid, 48 hour incubation. P. falciparum luciferase growth in erythrocytes, 48 h. Potency, µM (highest dose often 28.7 µM), usual class: inhibitors. actives 5.9% (n = 310,000)
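Compounds are pin-transferred into medium, infected erythrocytes (2% hematocrit, 0.1% parasitemia final) are added, and plates sit one parasite generation at 37 C in 5% CO2. Detection reagent is then added and luminescence measured.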
HCV inhibitor: qHTS Assay for Inhibitors of Hepatitis C Virus (HCV). Huh7.5.1 HCVcc-Cre infection, luciferase reporter, 44 h. Potency, µM (highest dose often 41.8 µM), actives largely listed as inhibitors. actives 3.4% (n = 340,000). AID 651820, 2012
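Infectious HCV cell culture screen: compound-treated cells (1,000/well, pre-plated 4 h) are infected with HCVcc-Cre at roughly 0.5 moi and grown 44 h. Infection is quantified by luciferase signal after 15 min substrate incubation at room temperature.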
Numbers stand for hits; - = inactive; ? = inconclusive; . = not tested or not shown; [ ] = remark or other dose. Only some compounds are listed: those with a hit (about 11% of all), similar ones and a draw of the others. Unless noted, the call rests on the fitted dose curve; in most records, active means well fitted inhibition curve with a large enough effect; inconclusive means small, poorly fitted or top-dose-only effect, or another doubt; inactive means no such curve, though single readings can be large or run the other way.

SMILES	VACV mCherry inh	NS1 function inh	Pf growth 96h	Vaccinia Venus	Pf growth 48h	HCV inhibitor
CCCc1c(C)nc2ccc(OC)cc2c1SCCC(=O)O	-	-	12µM	-	-	-
Cc1ccc(S(=O)(=O)N2CCOCC2)cc1NC(=O)CSc1nnnn1C1CCCC1	.	.	-	.	-	-
CC(C)Cn1c(=O)c(C(=O)NCc2ccccn2)c(O)c2ccccc21	.	-	-	-	11.7µM	-
Nc1nc2c(c(=O)[nH]1)N(C=O)C(CNc1ccc(C(=O)NC(CCC(=O)O)C(=O)O)cc1)CN2 (stereo not given)	-	.	.	-	.	.
CN(CC1CCCN(CCc2cccc(C(F)(F)F)c2)C1)C(=O)c1cc2ccccc2o1 (stereo not given)	.	-	-	.	10.4µM	?
CCCn1c(=O)c(C(=O)NCc2ccccc2OC)c(O)c2ccccc21	.	-	?	.	-	-
COc1ccc(N2CCN(C(=O)CNC(=O)Cn3c(C)cc4ccccc4c3=O)CC2)cc1	.	-	.	.	?	-
O=C(O)C1CC=CCC1C(=O)Nc1ccc(S(=O)(=O)N2CCCc3ccccc32)cc1 (stereo not given)	.	?	10µM	.	-	-
OC(CNCCc1ccc(C(F)(F)F)cc1)COc1cccc2ccccc12 (stereo not given)	.	-	6.6µM	.	7.4µM	?
Cc1ccc(S(=O)(=O)CC(=O)Nc2nc(-c3ccccc3)cs2)cc1	.	-	-	?	.	?
COc1ccc(/C=N/NC(=O)c2nc(-c3ccccc3)n(-c3ccccc3)n2)c(O)c1	3.2µM	-	-	?	?	?
CCOC(=O)C1=C(C)NC(C)=C(C(=O)OCC)C1c1ccccc1C=CC(=O)OC(C)(C)C	.	.	8.5µM	.	13µM	.
CCOc1cc(CNCCc2ccc(S(N)(=O)=O)cc2)ccc1OCc1ccc(Cl)cc1	.	-	?	11µM	9.3µM	?
CCOC(=O)C1=C(N)OC2=C(C(=O)CC(C)C2)C1c1cccnc1 (stereo not given)	-	-	-	-	-	-
CN(Cc1ccccc1)C(=O)CC(c1ccccc1)c1cc(Cl)ccc1O (stereo not given)	-	-	10µM	?	?	-
COc1ccc(-c2cn[nH]c2-c2ccc(OCc3ccccc3)cc2O)cc1	?	-	?	-	?	?
CCOc1ccc(CN(CCc2ccc3c(c2)OCO3)Cc2ccc(C)cc2)cc1	-[7.34 µM]	.	.	-[7.34 µM]	.	.
CCc1ccccc1N(C)C(=O)c1ccc2c(=O)n3c(nc2c1)CCCCC3	-	.	.	-	.	.
CCCCn1c(SCC(=O)c2cc(OC)ccc2OC)nc2cc(S(N)(=O)=O)ccc21	-	-	.	-	-	-
Cc1ccc2sc(N(CCCN(C)C)C(=O)c3ccc(S(=O)(=O)N4CCCCCC4)cc3)nc2c1C	-	.	?	-	?	14µM
Cc1c(Cl)c([N+](=O)[O-])nn1CCCC(=O)Nc1ccc(Cl)cc1Cl	-	-	12µM	-	-	-
O=S(=O)(NC(=NC1CCCCC1)c1ccccc1)c1ccc(F)cc1	-	-	9.28µM	-	?	.
Cc1nn(Cc2ccccc2Cl)c(C)c1NC(=O)CCCn1nc([N+](=O)[O-])c(Cl)c1C	?	-	4.7µM	-	-	-
COCC(=O)N(C)CC1CCCN(CCc2ccccc2OC)C1 (stereo not given)	-	-	?	-	-	-
O=C(NNC(=O)c1ccccc1O)c1ccc(-c2ccc([N+](=O)[O-])cc2)o1	10µM	.	-	?	-	?
SMILES	VACV mCherry inh	NS1 function inh	Pf growth 96h	Vaccinia Venus	Pf growth 48h	HCV inhibitor
ClCC(Br)CBr (stereo not given)	-	.	-	-	-	?
O=C(NCCc1ccc(Cl)cc1)Nc1ccc(F)cc1	-	-	-	-	15µM	-
COc1ccc(-n2nc(C(=O)NCC(=O)N3CCN(Cc4ccccc4)CC3)c3ccccc3c2=O)cc1OC	-	-	1µM	-	?	-
Cn1ncnc2c(=O)n(C)c(=O)nc1-2	.	-	-	.	0.928µM	0.501µM
COc1ccc(CNC(=O)CCSCc2ccccc2C)cc1	-	.	3.3µM	-	-	-
O=C(Nc1cccc2ncccc12)c1ccc(F)cc1	-	-	-	-	-	-
CN(C)CCCN(C(=O)c1ccc(S(=O)(=O)N2CCCCC2)cc1)c1nc2cc3c(cc2s1)OCO3	-	-	-	-	12µM	?
CC1SCC(NC(=O)c2cccc(Cl)c2)CS1 (stereo not given)	-[7.34 µM]	-	-	-[7.34 µM]	-	-
CCOC(=O)C1CCN(C(C(=O)NC2CCCC2)c2ccc(C)cc2)CC1 (stereo not given)	-	-	10µM	-	.	-
Cc1ccc(S(=O)(=O)NC(=NC2CCCCC2)c2ccc(F)cc2)cc1	-	-	-	-	-	-
O=C1C2CC=C(Cl)CC2C(=O)N1CCCCCCN1C(=O)C2CC=C(Cl)CC2C1=O (stereo not given)	-	-	12µM	-	.	-
Cc1ccc(NC(=O)CSc2nnnn2C2CCCC2)cc1S(=O)(=O)N1CCOCC1	.	.	8.3µM	.	?	-
COc1ccc(-c2onc(C)c2-c2ccc(C(=O)OC(C)C)o2)c(O)c1	?	-	-	?	1.31µM	6.31µM
Cc1nc(N2CCN(c3ccccn3)CC2)c2c(C)c(C(=O)N3CCN(c4ccc(F)cc4)CC3)sc2n1	-	-	-	?	4.65µM	?
O=C(Cc1cccs1)Nc1nc2c(ccc3ccccc32)s1	-[1.46 µM]	-	.	?	-	?
CC(NCc1cccc(Cl)c1Cl)C(O)c1ccccc1 (stereo not given)	-	-	4.65µM	-	9.28µM	-
Cc1ccccc1NC(=S)N(C)CCc1ccccn1	-	-	-	-	-	-
CCC1=C/C(=C/c2sc3ccccc3[n+]2CC)CC(C)(C)C1	-	.	-	-	?	?
O=[N+]([O-])c1ccc(S(=O)(=O)Nc2nnc(C(F)(F)F)s2)cc1	.	-	10µM	.	-	-
Cc1ccc(NS(=O)(=O)c2ccc(-c3ccc(=O)[nH]n3)o2)cc1Cl	-	-	9.28µM	?	-	-
Cc1ccc2cc(CN(Cc3ccccc3)Cc3nnnn3C3CCCC3)c(=O)[nH]c2c1	-	-	?	?	?	?
O=C(N/N=C/c1ccncc1)c1cc(Br)ccc1OCc1ccccc1	-	-	2.9µM	-	?	8.9µM
CCN(CC)S(=O)(=O)c1cc(C(=O)Nc2cc(C)on2)ccc1Cl	-	-	?	-	?	?
CCO[C@@H]1OC(C(=O)N2CCOCC2)=C[C@H](C2CCCCC2)[C@H]1CCCO	-	-	-	-	-	-
CC(C)n1c(=NC(=O)c2ccco2)c(C#N)cc2c(=O)n3ccccc3cc21	-	-	?	-	-	-
O=C(CCc1nc2ccccc2[nH]1)Nc1ccc2c(c1)OCCO2	-	-	1.04µM	-	-	-[8.37 µM]

Screening data deposited in PubChem BioAssay by National Center for Advancing Translational Sciences (NCATS).
